TDP-43 yeast inh: qHTS of TDP-43 Inhibitors; TDP-43 expressing yeast growth rescue, BacTiter-Glo, 24 h; Potency, µM (highest dose often 46.1 µM), for the others: at the top dose growth rescue (activation), most hits filed as activators; 410,000 compounds, 1.8% hits; AID 652104, 2013; further: % of control where 0% means no effect; nearly all actives have a fitted effect of over 50% in size
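Growth rescue of TDP-43-toxic yeast measured as ATP luminescence (BacTiter-Glo). Cells grown to mid-log in raffinose, induced in galactose at OD600=0.02, exposed to compound 24 hr at 30 deg C.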
aSyn rescue: qHTS of alpha-syn Inhibitors; AID 652106, 2013; Potency, µM (titrated, usually from 46.1 µM), for the others: top-dose growth rescue (activation), actives largely listed as activators; Yeast expressing alpha-synuclein, growth rescue, BacTiter-Glo, 24 h; 370,000 compounds, 0.14% hits; further: % of control where 0% means no effect; nearly all actives have a fitted effect of over 65% in size
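Galactose-induced alpha-syn yeast (OD600=0.02, raffinose-pregrown) + pinned cpd, 24 hr, 30 deg C; growth by BacTiter-Glo luminescence. Growth restoration scores as activation.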
FUS suppressor: qHTS for Suppressors of FUS Proteinopathy: Primary screen using FUS-linked yeast assay. 390,000 compounds, 0.24% hits. AID 1347120, 2019. Potency, µM (doses to about 76.6 µM), actives largely listed as activators. S. cerevisiae FUS-expressing, growth rescue, OD600, 24 h;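 further: plate controls were DMSO vehicle for no effect and reference control for full effect; nearly all actives have a fitted effect of over 55% in size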
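Toxicity suppression screen in FUS-yeast. Cells induced with 2% galactose, starting OD 0.005, treated 24hr at 30C with compounds at multiple final concentrations; growth by OD600.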
Mito fusion yeast: qHTS Assay for Small Molecule Inhibitors of Mitochondrial Division or Activators of Mitochondrial Fusion; S. cerevisiae fusion-defective mutant growth rescue, CellTiterGlo 48 h; Potency, µM (highest dose often 46.1 µM), inactives show top-dose growth rescue (activation), usual class: activators; 320,000 compounds, 0.23% hits; AID 485298, 2010; further: % of control where 0% means no effect; nearly all actives have a fitted effect of over 45% in size
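Growth-rescue viability read-out: after 48 h at the non-permissive 37C in glycerol/ethanol YPEG, yeast mitochondrial fusion mutants are measured by CellTiterGlo luminescence; compounds (23 nl pinned per well) restoring growth score as division inhibitors or fusion activators.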
Abeta rescue: qHTS for compounds that reverse cellular toxicity of Amyloid beta (A-beta) peptide in yeast: Primary Screen; Potency, µM (titrated, usually from 46.1 µM), hits mostly activators; 410,000 compounds, 0.063% hits; yeast expressing A-beta42, growth rescue, OD600, 48 h; response scale: 0% DMSO, 100% iron-clioquinol control; further: nearly all actives have a fitted effect of over 55% in size
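Growth rescue measured by 600 nm absorbance after 48 h yeast culture at 30 C with compound. Values normalized between DMSO and an equimolar ferric chloride plus clioquinol control.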
* hit, by the source's call; i = inactive; u = inconclusive; x = no result shown. Shown are actives, neighbours in structure and some others; about 2.2% of the full set was active somewhere. The call rests on the fitted dose curve; in most records, active means well fitted curve in the direction sought with a large enough effect; inconclusive means small, poorly fitted or top-dose-only effect, or another doubt; inactive means no such curve, though single readings can be large; an effect the other way counts as inactive or inconclusive. Potency means the concentration at half of the fitted maximal effect.

SMILES | TDP-43 yeast inh | aSyn rescue | FUS suppressor | Mito fusion yeast | Abeta rescue
O=C1CCCc2ccc3ccccc3c21 | 0% | 16% | i | x | i
CCOC(=O)CC[C@@H]1CC[C@]2(CCCN(C(=O)C3CCCCC3)C2)O1 | x | x | i | x | x
CCN(CC)CCSc1nnc2c3cc(F)ccc3n(C)c2n1 | -15% | x | i | x | i
O=C(Nc1cc(Cl)cc(Cl)c1)c1ccc(F)c(S(=O)(=O)N2CCCC2)c1 | 18µM* | x | i | x | i
O=C(COc1ccc2c3c(c(=O)oc2c1)CCC3)N1CCN(c2ccc(F)cc2)CC1 | 32µM* | 8% | i | u | i
C#CCOCCOCCOCCNc1nc(N2CCN(C(=O)CCCCCCCCCCNC(=O)[C@H](CO)n3cc(CCCCCN)nn3)CC2)nc(N2CCN(C(=O)CCCCCCCCCCNC(=O)[C@H](CCCN=C(N)N)n3cc(C[C@@H](C)CC)nn3)CC2)n1 | x | x | x | 12% | x
Cc1c(CCNC(=O)c2ccc(Br)o2)sc2nc(-c3ccc(F)cc3)nn12 | 11% | x | i | x | i
Cc1ccc(C)c(NC(=O)c2cnc(N3CCCC3)nc2C)c1 | 14µM* | x | i | x | i
Cc1cccn2c(=O)c(/C=C(\C#N)C(N)=O)c(N3CCN(c4cccc(Cl)c4)CC3)nc12 | 25µM* | -4% | u | u | i
Cc1ccc(OCC(=O)Nc2nc(-c3ccccn3)cs2)c(C)c1 | u | 22µM* | i | 0% | i
Cc1ccccc1C(=O)Nc1ccc2nc(N3CCCCC3)cc(C)c2c1 | 16% | x | i | x | i
CCOC(=O)c1cnc2ccc(OCC)cc2c1N1CCN(c2ccccc2F)CC1 | 16µM* | x | u | x | i
COc1ccc(Nc2nc3cc(-c4sccc4C)sc3c(=O)n2C)cc1OC | 35µM* | 10% | u | x | i
Cc1cc(C)c(S(=O)(=O)NCCc2sc3nc(-c4ccc(F)cc4)nn3c2C)c(C)c1 | 20µM* | x | i | x | u
C(=N\Nc1nc(-c2cccnc2)nc2ccccc12)/c1ccccc1 | 12% | -7% | i | -6% | i
COc1cc(C(=O)ONC(=O)c2ccc(OC(F)F)cc2)cc(OC)c1OC | 8.9µM* | -48% | i | 3% | u
CCNc1ccc(/C=C/c2ccnc3ccccc23)cc1 | x | 2% | x | x | x
COC(=O)c1cccc2c1-c1ccccc1/C2=N/O | 13µM* | -20% | i | 20% | i
Cc1cc(C)c2nc(N3CCCN(C(=O)c4ccco4)CC3)c(C#N)cc2c1 | 18µM* | x | i | 8% | i
COc1cc(NC(=O)c2nnn(CC(=O)Nc3ccccc3)c2N)cc(OC)c1 | 20% | x | i | x | i
CCCNC(=O)c1oc2ccc3c(c2c1C)C(=O)CC(C)(C)O3 | 14µM* | -2% | i | -1% | i
O=C(c1ccccc1)N1CCN(c2ncccn2)CC1 | 0% | 10% | i | 1% | i
Cn1c(=O)c(-c2ccccc2[N+](=O)[O-])c(Cl)c2ccccc21 | 16µM* | 10% | i | -5% | i
Cc1ccccc1C(=O)c1c[nH]c(C(=O)N2CCN(c3ccccc3F)CC2)c1 | 25µM* | 10% | i | 3% | i
CNc1oc(-c2ccc(F)cc2)nc1S(=O)(=O)c1ccccc1 | -16% | -3% | i | 0% | i
SMILES | TDP-43 yeast inh | aSyn rescue | FUS suppressor | Mito fusion yeast | Abeta rescue
CCOc1ccc(NCc2cccn2-c2nnc(N3CCC(C(=O)NCCc4ccc(OC)c(OC)c4)CC3)s2)cc1 | -6% | x | 25µM* | x | i
COc1ccc(OC)c(NC(=O)c2ccc(Cl)cc2)c1 | -13% | -1% | i | 15% | i
O=C(Nc1ccccc1NC(=O)c1ccco1)c1ccccc1 | -10% | -6% | i | -3% | i
CCOC(=O)c1ccccc1NC(=O)CSc1nc(=O)[nH]c2c1CCC2 | 23% | x | i | x | i
CN1CCN2c3ccccc3CC3(C(=O)OC(C)(C)OC3=O)C2C1 (stereo not given) | x | -7% | x | x | x
COC(=O)CCS(=O)(=O)c1nc(-c2ccccc2)cc(C(F)(F)F)n1 | u | -1% | i | -10% | i
S=c1[nH]nc(Cc2ccc(Br)cc2)n1/N=C/c1ccc(Cl)cc1 | 8.9µM* | -14% | i | 24% | u
Cc1occc1-c1nnc(SCC(=O)Nc2ccc3ncccc3c2)n1-c1ccccc1 | x | x | i | x | x
O=C(COc1ccccc1)N(Cc1cccnc1)c1nc2ccc(Cl)cc2s1 | 16µM* | x | i | x | i
COCCNC(=O)c1ccc2c(c1)ncn2-c1cccc(C)c1 | x | x | i | 1% | i
COc1ccc2c(c1)C(=NO)c1cc(OC)ccc1-2 | 11µM* | -5% | i | -8% | i
CN(C)c1ccc(N=Nc2ccnc3ccccc23)cc1 | x | -4% | x | x | x
CCN1C(=O)[C@H]2[C@@H](c3ccc(-c4ccc(C(C)=O)cc4)c(OC)c3)N3CCCC[C@@]3(C(=O)OC)[C@H]2C1=O | 14µM* | u | u | x | i
Cc1nc2c(-c3ccccc3)c(C)nn2c(C)c1CCC(=O)N1CCN(c2ccc(F)cc2)CC1 | 14µM* | x | i | x | i
COc1ccc(N(C(=O)/C=C\C(=O)Nc2ccc(Cl)cc2)C(C(=O)NCc2ccco2)c2ccc(C)cc2)cc1 (stereo not given) | 11% | x | u | x | i
CC(C)c1cc(C(C)C)c(S(=O)(=O)NCC(=O)N2CCN(c3ncccn3)CC2)c(C(C)C)c1 | x | x | i | x | x
CCOc1nc(Nc2ccccc2)nc(OCC)n1 | u | 5% | i | -7% | i
O=C1c2ccccc2C(=O)N1CCSc1n[nH]c(=S)s1 | 20µM* | 10% | x | 6% | i
c1ccc(OCc2nc(-c3ccncc3)no2)cc1 | 11µM* | 4% | i | 4% | i
CCCCN1C(C(=O)c2ccccc2)=C(OC(=O)CC)c2ccccc2S1(=O)=O | 22µM* | x | i | x | i
O=c1cc2nc(-c3ccccc3F)nc(SCc3ccc(Br)cc3)n2[nH]1 | 5% | x | i | x | i
COc1cc(C(NC(=O)C(F)(F)F)C2CCCC=C2c2ccccc2)cc(OC)c1OC (stereo not given) | x | x | i | x | x
CC(C)c1ccc(/C=C(\c2nc3ccccc3[nH]2)S(=O)(=O)c2ccccc2)cc1 | 25% | 9% | i | u | i
COc1cc(Nc2cccc(-c3ccccc3)n2)cc(OC)c1OC | 32µM* | 5% | i | x | i
O=[N+]([O-])c1ccc(/C=N/NC(=S)Nc2ccccc2)o1 | 12% | -4% | i | 7% | i
C/C(=N\O)C(=O)C(CN1CCCCC1)CN1CCCCC1 | -29% | 14µM* | i | -9% | i

From PubChem BioAssay
